# Assay results published in PubChem BioAssay AID2071 (Sanford-Burnham Center for Chemical Genomics, 2009).
# In all, about 280,000 compounds went through this assay and about 1,700 (0.61%) were called active. Cut-off read from the data, not from the text of the source: active = inhibition mostly above about 24% (no sharp cut-off); inactive = mostly below about 32%. What follows is part of a selection rich in actives, with near analogues and random picks from the rest.
# Test: NALP1 inflammasome inhibitors in reconstituted yeast, colorimetric, S. cerevisiae, triplicate retest (AID 2071)
# Conditions: S. cerevisiae NALP1/ASC/caspase-1 growth, X-gal OD620, 72 h, stronger effect = higher value
structure (smiles),measurement,setting,value
Cc1ccc(N(Cc2cc(=O)[nH]c3ccccc23)C(=O)CCl)cc1,inhibition,at 10 µM unless noted,17.4% (inactive)
Cc1ccc(NC(=O)C/C(N)=N/O)cc1Cl,inhibition,at 10 µM unless noted,-8.9% (inactive)
O=C(CC(=O)Nc1ccc(Cl)c(Cl)c1)N/N=C/c1ccc(O)cc1,inhibition,at 10 µM unless noted,21.7% (inactive)
O=C(CC(O)(C(F)(F)F)C(F)(F)F)Nc1ccc(Cl)c(Cl)c1,inhibition,at 10 µM,78.5% (active)
same,inhibition,"triplicate retest, at 20 µM",110%
COc1ccc(C(=O)C2CCCN(C(=O)c3cc(C)on3)C2)cc1F (stereo not given),inhibition,at 10 µM unless noted,4% (inactive)
Cc1ccc(/C=N/NC(=O)c2cc3ccccc3cc2O)o1,inhibition,at 10 µM unless noted,-11.5% (inactive)
CC(=O)N(C)c1ccc(NC(=O)Nc2cccc3ccccc23)cc1,inhibition,at 10 µM unless noted,15.8% (inactive)
CCOc1cc(/C=C/c2nc3ccccc3c(=O)[nH]2)cc(Br)c1OC,inhibition,at 10 µM unless noted,8.1% (inactive)
O=C(c1ccc(CN2CCOCC2)cc1)N1CCN(c2ccccc2F)CC1,inhibition,at 10 µM unless noted,6.8% (inactive)
O=C(c1cccc2ccccc12)N1CCN(c2ccccc2F)CC1,inhibition,at 10 µM unless noted,41.1% (active)
COc1ccc2oc(=O)c(C(=O)N3CCN(c4ccccc4F)CC3)cc2c1,inhibition,at 10 µM unless noted,0.6% (inactive)
COc1ccccc1CNC(=O)[C@@H]1CCCN1C(=O)[C@@H]1Cc2ccccc2CN1C(=O)OC(C)(C)C,inhibition,at 10 µM unless noted,-18.4% (inactive)
COc1ccc(NS(=O)(=O)c2ccc(NC(C)=O)cc2)cc1OC,inhibition,at 10 µM unless noted,26.3% (inactive)
COc1ccc(NC(=O)CNC(=O)Cc2ccccc2)cc1OC,inhibition,at 10 µM unless noted,-89.6% (inactive)
COc1ccc(NC(=S)SC)cc1OC,inhibition,at 10 µM,73.8% (active)
same,inhibition,"triplicate retest, at 20 µM",94.6%
Cc1cc(NC(=O)CCN2CCN(Cc3ccccc3)CC2)ccc1Br,inhibition,at 10 µM unless noted,16.7% (inactive)
CN(CCO)c1ccc(/C=N/Nc2nncc3ccccc23)cc1,inhibition,at 10 µM unless noted,3.8% (inactive)
O=C(C(NS(=O)(=O)c1cccc2nsnc12)c1ccccc1)N1CCN(c2ccccn2)CC1 (stereo not given),inhibition,at 10 µM unless noted,8.1% (inactive)
O=C(C(NS(=O)(=O)c1cccc2nsnc12)c1ccccc1)N1CCN(c2ccccc2)CC1 (stereo not given),inhibition,at 10 µM unless noted,34.4% (active)
O=C(O)C(NS(=O)(=O)c1cccc2nsnc12)c1ccccc1 (stereo not given),inhibition,at 10 µM unless noted,15.5% (inactive)
CCOc1ccc(CN2CCN(CCCc3ccccc3)C(CCO)C2)cc1 (stereo not given),inhibition,at 10 µM unless noted,28.9% (inactive)
CCn1ccnc1CN(C)C(=O)c1cc(COc2ccc(Cl)cc2OC)on1,inhibition,at 10 µM unless noted,-9.7% (inactive)
CC(C)(C)c1ccc(/C=C/C(=O)NCCCn2ccnc2)cc1,inhibition,at 10 µM unless noted,1.5% (inactive)
COc1ccc(F)c(-c2nc(CN3CCC(c4ccccc4)CC3)c(C)o2)c1,inhibition,at 10 µM unless noted,13.2% (inactive)
CCOc1ccccc1-c1cc(C(=O)N2CCOCC2)c2ccccc2n1,inhibition,at 10 µM unless noted,0.7% (inactive)
CCOc1ccccc1-c1nc(CN2CCC(C(=O)N3CCOCC3)CC2)c(C)o1,inhibition,at 10 µM unless noted,29% (active)
CCOc1ccc(CN2CCNC(=O)C2CC(=O)NCCCC2CCCC2)cc1 (stereo not given),inhibition,at 10 µM unless noted,1% (inactive)
C/C(=N\NC(=O)c1cc(-c2ccc(O)cc2)nc2ccccc12)c1cccnc1,inhibition,at 10 µM unless noted,-2.6% (inactive)
CCOC(=O)CSc1nc2ccc(C)cc2n2cnnc12,inhibition,at 10 µM unless noted,10.4% (inactive)
COc1ccc(-n2c(SCC(=O)Nc3sc4c(c3C#N)CCCC4)nnc2-c2ccc(O)cc2)cc1,inhibition,at 10 µM unless noted,40.9% (active)
CCCc1cc(=O)[nH]c(SCC(=O)Nc2sc3c(c2C#N)CCCC3)n1,inhibition,at 10 µM unless noted,9.4% (inactive)
N#Cc1c(NC(=O)CSc2nc3ccccc3c(=O)n2Cc2ccco2)sc2c1CCCC2,inhibition,at 10 µM unless noted,20.7% (inactive)
COc1ccc(C(=O)NCC(=O)N/N=C/c2cccnc2)cc1,inhibition,at 10 µM unless noted,-23.5% (inactive)
CC(C)[C@@H]1COC(c2cccc(C3=N[C@H](C(C)C)CO3)c2)=N1,inhibition,at 10 µM unless noted,10.4% (inactive)
COc1ccc(C(=O)CSc2nc(C)cc(C)n2)cc1[N+](=O)[O-],inhibition,at 10 µM unless noted,-10% (inactive)
COc1ccc(OCc2cn3c(C)cc(C)nc3n2)cc1,inhibition,at 10 µM unless noted,22.5% (inactive)
COc1ccc(C(C[N+](=O)[O-])n2nc(C)cc2C)cc1 (stereo not given),inhibition,at 10 µM unless noted,103% (active)
CN(Cc1cnccn1)C(=O)c1cc(COc2cccc(C(F)(F)F)c2)on1,inhibition,at 10 µM unless noted,-7.1% (inactive)
S=C(Nc1cccc(Cl)c1)Nc1ccc2c(c1)OCCO2,inhibition,at 10 µM unless noted,2% (inactive)
Cc1ccc(NC(=O)CN2CCc3ccccc3C2)cc1,inhibition,at 10 µM unless noted,-0.6% (inactive)
Cc1cccc(C)c1NC(=O)c1ccc(CN2CCc3ccccc3C2)cc1,inhibition,at 10 µM unless noted,29.1% (active)
CN(c1cccc(NC(=O)c2ccc(CN3CCc4ccccc4C3)cc2)c1)S(C)(=O)=O,inhibition,at 10 µM unless noted,-14.2% (inactive)
CCOC(=O)c1ccc(NC(=O)c2cccnc2)cc1,inhibition,at 10 µM unless noted,16.3% (inactive)
S=C(Nc1ccc(Cl)cc1Cl)N1CCCC1,inhibition,at 10 µM unless noted,11% (inactive)
O=C(CCS(=O)(=O)c1cccc2nsnc12)N1CCN(c2ccccc2F)CC1,inhibition,at 10 µM unless noted,42.9% (active)
CCC(=O)N1CCc2cc(S(=O)(=O)CCC(=O)N3CCN(c4ccccc4F)CC3)ccc21,inhibition,at 10 µM unless noted,32% (inactive)
O=C(CCCNS(=O)(=O)c1cccc2nsnc12)NCCN1CCN(c2ccccc2F)CC1,inhibition,at 10 µM unless noted,8.8% (inactive)
CN(C(=O)c1cc2c(=O)n3ccccc3nc2s1)C1CCCCC1,inhibition,at 10 µM unless noted,4.6% (inactive)
